Measurements from PubChem BioAssay.
Calls of active or inactive are those of the source. Unless noted, how the calls were made is not given here.

Experiments:
[1] = compound effects on lung adenocarcinoma cell viability – A549, calcein-AM fluorescence, 48 h, basal, profiling panel (AID 1162); conditions: higher = more signal; further: test concentration not given here
[2] = compound effects on differentiated 3T3-L1 adipocyte viability – cell-based, 3T3-L1 adipocytes, calcein-AM fluorescence, 48 h, basal, profiling panel (AID 1163); conditions: 3T3-L1 adipocytes viability, higher = more signal; further: test concentration not given here
[3] = compound effects on hepatocellular carcinoma cell viability – HepG2, calcein-AM fluorescence, 48 h, basal, profiling panel (AID 1164); conditions: higher = more signal; further: test concentration not given here
[4] = compound effects on multiple myeloma cell viability – MM1S, calcein-AM fluorescence, 48 h, basal, profiling panel (AID 1165); conditions: higher = more signal; further: test concentration not given here
[5] = calcein-AM signal in unstimulated myeloma cells – cell-based, calcein-AM fluorescence, 48 h, PK04 Diversity Set, profiling panel (AID 1166); conditions: RPMI8226 myeloma viability, higher = more signal;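 further: cells grown under basal conditions without added stimulus; test concentration not given here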
[6] = JC-1 mitochondrial signal, unstimulated HepG2 cells – cell-based, JC-1 fluorescence, 24 h, 100 nL compound, profiling panel (AID 1167); conditions: HepG2 mitochondrial potential, higher = more signal; further: test concentration not given here
[7] = JC-1 mitochondrial signal, unstimulated adipocytes – cell-based, JC-1 fluorescence, 3T3-L1 adipocytes, 24 h, 100 nL compound, profiling panel (AID 1168); conditions: JC-1 mitochondrial fluorescence, higher = more signal, called active from +8 up or from −8 down; further: test concentration not given here
[8] = JC-1 mitochondrial signal, unstimulated myeloma cells – cell-based, JC-1 fluorescence, RPMI8226, 24 h, 100 nL compound, profiling panel (AID 1169); conditions: JC-1 mitochondrial potential fluorescence, higher = more signal; further: test concentration not given here
[9] = JC-1 mitochondrial signal, unstimulated MM1S myeloma – cell-based, JC-1 fluorescence, 24 h, 100 nL compound, profiling panel (AID 1170); conditions: MM1S mitochondrial potential, higher = more signal; further: test concentration not given here
[10] = resazurin metabolic signal in A549 cells – cell-based, resazurin fluorescence, 24 h, PK04 Diversity Set, profiling panel (AID 1171); conditions: A549 viability, higher = more signal, called active from +8 up or from −8 down; further: test concentration not given here
[11] = resazurin metabolic signal in HepG2 cells – cell-based, resazurin fluorescence, 24 h, PK04 Diversity Set, profiling panel (AID 1172); conditions: HepG2 viability, higher = more signal; further: test concentration not given here
[12] = budding yeast growth changes without added modifier – OD600, strain BY4716, 24 h, basal condition, primary screen (AID 1173); conditions: S. cerevisiae BY4716 growth, OD600, 24 h; higher = more signal, called active from +8 up or from −8 down
[13] = viability profiling in MM1S myeloma cells – cell-based, resazurin fluorescence, basal, 24 h, PK04 Diversity Set, profiling panel (AID 1174); conditions: higher = more signal, called active from +8 up or from −8 down; further: test concentration not given here
[14] = target: Dihydroorotate dehydrogenase (quinone), mitochondrial (Plasmodium falciparum (isolate 3D7)) (UniProt Q08210); experiment: inhibition of P. falciparum DHODH – biochemical, C-terminal His tag, absorbance 600 nm, primary screen (AID 1175); conditions: PfDHODH enzyme, DCIP absorbance 600 nm; higher = more signal, called active from +8 up or from −8 down;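 further: recombinant parasite enzyme with a five histidine tag at its C terminus; test concentration not given here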
Sequence of Dihydroorotate dehydrogenase (quinone), mitochondrial (Plasmodium falciparum (isolate 3D7)) (Q08210 whole entry, looked up): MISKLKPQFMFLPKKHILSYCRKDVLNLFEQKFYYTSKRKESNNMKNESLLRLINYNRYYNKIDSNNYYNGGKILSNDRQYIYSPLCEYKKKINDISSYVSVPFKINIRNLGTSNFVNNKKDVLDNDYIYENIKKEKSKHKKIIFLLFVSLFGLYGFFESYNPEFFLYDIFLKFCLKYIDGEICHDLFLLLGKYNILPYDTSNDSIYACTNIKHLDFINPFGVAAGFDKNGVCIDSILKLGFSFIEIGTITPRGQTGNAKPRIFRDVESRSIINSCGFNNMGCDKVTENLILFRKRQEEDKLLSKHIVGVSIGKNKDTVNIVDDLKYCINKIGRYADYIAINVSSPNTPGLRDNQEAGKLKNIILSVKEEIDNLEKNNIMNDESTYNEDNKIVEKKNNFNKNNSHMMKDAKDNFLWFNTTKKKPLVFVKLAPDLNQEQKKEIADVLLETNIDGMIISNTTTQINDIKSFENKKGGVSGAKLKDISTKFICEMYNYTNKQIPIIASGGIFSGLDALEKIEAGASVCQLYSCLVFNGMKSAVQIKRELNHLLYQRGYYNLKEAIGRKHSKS

[15] = inhibition of PAO1 biofilm formation – strain PAO1, LB-PBS medium, absorbance 600 nm, primary screen (AID 1176); further: test concentration not given here; conditions: P. aeruginosa PAO1 growth/biofilm, A600, 12 h; higher = more signal
[16] = growth modulation of vineyard yeast isolate – strain RM11-1a, OD600, basal, 24 h, primary screen (AID 1177);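 further: cultures grown under basal conditions with no added stressor; test concentration not given here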; conditions: S. cerevisiae RM11-1a growth, OD600, 24 h; higher = more signal, called active from +8 up or from −8 down
[17] = growth of efflux-deficient E. coli DRC39 – strain DRC39, OD650, 24 h, E. coli filamentation inducers, primary screen (AID 1178);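 further: growth measured as culture turbidity by optical density at 650 nm; test concentration not given here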; conditions: E. coli DRC39 acrAB, higher = more signal, called active from +8 up or from −8 down
[18] = growth of efflux-deficient E. coli DRC39 – strain DRC39, OD650, 48 h, E. coli filamentation inducers, primary screen (AID 1179);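 further: screen aims at cell division blockers that make cells filament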; conditions: E. coli DRC39 delta-acrAB growth, higher = more signal, called active from +8 up or from −8 down
[19] = viability profiling in RPMI8226 myeloma cells – cell-based, resazurin fluorescence, basal, 24 h, PK04 Diversity Set, profiling panel (AID 1180); conditions: higher = more signal;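 further: RPMI8826 multiple myeloma cell line at 5000 cells per well; test concentration not given here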
[20] = target: E3 ubiquitin-protein ligase XIAP (Homo sapiens) (UniProt P98170); experiment: small molecules binding XIAP protein – biophysical, small-molecule microarray, fluorescence 635 nm, primary screen (AID 1181); conditions: higher = more signal;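 further: score merges 667 nm emission and signal to noise over triplicate slides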
Sequence of E3 ubiquitin-protein ligase XIAP (Homo sapiens) (P98170 whole entry, looked up): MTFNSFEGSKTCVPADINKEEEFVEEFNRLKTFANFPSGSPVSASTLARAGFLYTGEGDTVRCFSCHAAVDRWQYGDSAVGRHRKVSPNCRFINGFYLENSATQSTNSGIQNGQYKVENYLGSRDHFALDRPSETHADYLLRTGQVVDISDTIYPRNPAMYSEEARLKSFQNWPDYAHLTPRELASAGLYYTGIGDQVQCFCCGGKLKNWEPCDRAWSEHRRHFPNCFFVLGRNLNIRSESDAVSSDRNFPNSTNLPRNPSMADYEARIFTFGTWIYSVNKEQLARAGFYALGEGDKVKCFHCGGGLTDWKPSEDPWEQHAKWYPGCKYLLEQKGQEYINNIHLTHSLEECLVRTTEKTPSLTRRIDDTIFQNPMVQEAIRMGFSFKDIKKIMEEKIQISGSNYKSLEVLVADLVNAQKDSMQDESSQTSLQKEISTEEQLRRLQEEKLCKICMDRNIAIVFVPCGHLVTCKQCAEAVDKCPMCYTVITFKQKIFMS

Row | Structure (SMILES) | z-score [1] | z-score [2] | z-score [3] | z-score [4] | z-score [5] | z-score [6] | z-score [7] | z-score [8] | z-score [9] | z-score [10] | z-score [11] | z-score [12] | z-score [13] | composite z-score [14] | z-score [15] | z-score [16] | z-score [17] | z-score [18] | z-score [19] | composite z-score [20]
1 | CCC#CCN(Cc1ccccc1Br)[C@H](/C=C/C1CC1)[C@@H](O)Cc1ccccc1 | -0.382 | 0.929 | -0.713 | -2.23 | -3.31 | -1.28 | -0.611 (inactive) | -0.774 | -1.39 | 2.76 (inactive) | 2.23 | -3.06 (inactive) | 1.93 (inactive) | -0.769 (inactive) | 0.686 (inactive) | -2.7 (inactive) | 1.96 (inactive) | 0.706 (inactive) | 0.329 | -0.144
2 | Cc1ccccc1C(O)C1C=CC2C(=O)NC(=O)C2N1Nc1ccccn1 (stereo not given) | -0.251 | -1.09 | -0.823 | -0.0706 | -0.729 | -0.831 | -0.654 (inactive) | 0.551 | 0.365 | -1.02 (inactive) | -1.07 | 1.21 (inactive) | -0.777 (inactive) | 1.57 (inactive) | 0.543 (inactive) | 0.487 (inactive) | -0.387 (inactive) | -0.316 (inactive) | -0.489 | 0.127
3 | COc1cc(NN2C(C(O)c3ccco3)C=CC3C(=O)N(C)C(=O)C32)cc(OC)c1OC (stereo not given) | -1.2 | -0.615 | -0.827 | 0.032 | 0.134 | -1.01 | -0.892 (inactive) | -0.573 | 0.314 | -1.41 (inactive) | -1.41 | 0.753 (inactive) | -1.76 (inactive) | -0.139 (inactive) | 0.711 (inactive) | 0.322 (inactive) | -1.02 (inactive) | -0.941 (inactive) | -1.98 | 0.391
4 | COc1ccc(C#Cc2ccc3c(c2)[C@]2(C(=O)N3)[C@H](c3ccc(O)cc3)N3[C@H](c4ccccc4)[C@H](c4ccccc4)OC(=O)[C@H]3[C@@H]2C(=O)Nc2nc3ccccc3s2)cc1 | 0.453 | 1.89 | -0.0578 | -1.4 | -2.6 | -2.28 | 0.0579 (inactive) | -0.429 | 0.0506 | -1.21 (inactive) | -1.11 | -0.155 (inactive) | 0.415 (inactive) | -15.8 (active) | 1.21 (inactive) | 1.2 (inactive) | 0.198 (inactive) | 0.0227 (inactive) | 1.07 | 0.289
5 | CCCCC(CC)C(O)C1C=CC2C(=O)N(c3ccccc3)C(=O)C2N1Nc1ccccc1F (stereo not given) | 0.389 | -0.21 | -0.553 | 0.566 | 0.203 | -0.639 | -0.511 (inactive) | 0.51 | -0.775 | 0.653 (inactive) | 0.518 | 0.814 (inactive) | 0.888 (inactive) | 0.301 (inactive) | 0.657 (inactive) | 0.732 (inactive) | 0.207 (inactive) | 0.644 (inactive) | 0.767 | 0.0727
6 | COC(=O)[C@@]1(Cc2ccc(OC)cc2)[C@H]2c3cc(C(=O)N4CCCC4)n(CCO)c3C[C@H]2CN1C(=O)c1ccccc1 | -0.832 | 0.929 | 0.519 | -1.25 | -0.974 | 1.59 | -1.55 (inactive) | 0.506 | -1.35 | -1.07 (inactive) | -1.39 | 0.91 (inactive) | -2.2 (inactive) | -0.203 (inactive) | 0.632 (inactive) | 0.941 (inactive) | -0.614 (inactive) | -1.21 (inactive) | -0.861 | 0.311
7 | COc1cc2c(cc1O)C(C1CC1)N(Cc1cccc(OC(F)(F)F)c1)CC2 (stereo not given) | -1.74 | 0.119 | -3.68 | -3.18 | -2.99 | -2.84 | -0.356 (inactive) | -0.686 | -2.61 | -1.05 (inactive) | -0.882 | -5.59 (inactive) | -3.32 (inactive) | -3.64 (inactive) | -0.0344 (inactive) | 0.002 (inactive) | 0.213 (inactive) | -0.0239 (inactive) | -2.84 | 0.0674
8 | C[N+](C)(C)CCCCCCNC(=O)[C@@H]1C[C@@H]2C(=O)N3CCC[C@H]3C(=O)N2[C@@H]1c1ccc(O)cc1 | -0.134 | -0.329 | -0.526 | -0.403 | -0.106 | -1 | -0.362 (inactive) | -0.101 | -0.637 | 1.78 (inactive) | 1.4 | -0.827 (inactive) | 1.02 (inactive) | -1.53 (inactive) | -0.984 (inactive) | -0.0176 (inactive) | 0.0464 (inactive) | -0.207 (inactive) | 0.441 | -0.169
9 | O=C1C2C=CC(C(O)c3cccc(O)c3)N(Nc3ccc([N+](=O)[O-])cc3)C2C(=O)N1c1ccccc1 (stereo not given) | -0.505 | -0.55 | -0.0586 | -0.0899 | 0.45 | -2.01 | -1.78 (inactive) | -0.217 | -1.25 | 0.014 (inactive) | 0.0585 | 0.661 (inactive) | -0.337 (inactive) | 0.861 (inactive) | -0.0601 (inactive) | 0.339 (inactive) | -0.478 (inactive) | -0.156 (inactive) | -0.55 | 0.0927
